Screening results: PubChem, several laboratories
In the library only some 7.9% were active in any assay of this set; here they are far more common.
PLAP activator: PLAP enzyme activators, biochemical, luminescence, HTS. purified PLAP enzyme, luminescent substrate read-out; stronger effect = higher value. activation fold at 20 µM. hit rate 1.2% among 96,000. AID 696, 2007; in the data active = activation fold above about 2
Cav3 T inh: Cav3.2 calcium influx blockers – cell-based, Fluo-4 calcium fluorescence, FDSS, MLSMR library, primary screen; Voltage-dependent T-type calcium channel subunit alpha-1H (Homo sapiens), O95180; Cav3.2-expressing cells; stronger effect = lower value; B-score at 10 µM; hit rate 4% among 100,000;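 active = single-dose well whose peak fluorescence ratio is a statistical outlier from its plate by either plate-standardised score or position-corrected B-score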
M1 antag: antagonists of rat M1 muscarinic receptor | CHO-M1 cells, Fluo-4 calcium, ACh EC80 antagonist mode; stronger effect = lower value | B-score at 10 µM | hit rate 3.4% among 64,000 | AID 628, 2007;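 active = calcium fluorescence response, raw or row-and-column corrected B-score, differing from the plate sample mean either way at a set confidence level, mostly lower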
Her2 expr inh: inhibitors of Her2 protein expression, primary screen, SKBR-3 cells, AlphaScreen, 66K library; Receptor tyrosine-protein kinase erbB-2 (Homo sapiens), P04626; SKBR-3 HER2 protein level, 18-24 h; stronger effect = lower value; HER2 level % of control, % at 10 µM; hit rate 0.69% among 65,000; AID 645, 2007;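 active = HER2 level under 5% of the carrier-only control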;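 note: lower value means stronger loss of Her2 protein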
M1 ag: M1 muscarinic receptor agonists, primary screen, CHO-M1 cells, Fluo-4 calcium, agonist mode; Muscarinic acetylcholine receptor M1; Fluo-4 calcium fluorescence; stronger effect = higher value; B-score at 10 µM; hit rate 3% among 64,000;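 active = fluorescence rise, raw or as B-score row- and column-corrected plate score, outside the 99.7% band of its plate's samples, either direction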
A number is an active result.

How did CCOC(=O)c1cccc(NC(=O)CS(=O)(=O)Cc2nc(-c3cccc(OC)c3)oc2C)c1 do in these assays?
PLAP activator: inactive; Cav3 T inh: -5.2; M1 antag: inactive; Her2 expr inh: inactive; M1 ag: inactive

What do the screens show for `O=C(CN(C(=O)CNC(=O)c1ccco1)c1ccc(Cl)c(Cl)c1)NC1CCCCC1`?
PLAP activator: inactive; Cav3 T inh: -4.27; M1 antag: inactive; Her2 expr inh: inactive; M1 ag: inactive

Results for O=C(CC1Nc2ccccc2NC1=O)c1ccccc1 (stereo not given) ?
PLAP activator: inactive; Cav3 T inh: inactive; M1 antag: inactive; Her2 expr inh: inactive; M1 ag: 3.9

How did O=C(c1cc2n(n1)C(C(F)(F)F)CC(c1ccco1)N2)N1CCc2ccccc2C1 (stereo not given) do in these assays?
PLAP activator: inactive; Cav3 T inh: -3.7; M1 antag: inactive; Her2 expr inh: inactive; M1 ag: inactive

How did Nc1nc(SCC(=O)N2CCCc3ccccc32)n(-c2ccccc2)n1 do in these assays?
PLAP activator: inactive; Cav3 T inh: inactive; M1 antag: inactive; M1 ag: inactive

Results for Nn1c(SCc2nc3ccccc3[nH]2)nnc1-c1cccnc1 ?
PLAP activator: 2; Cav3 T inh: inactive; M1 antag: inactive; Her2 expr inh: inactive; M1 ag: inactive

How did Cc1ccc(C)c(N(CC(=O)NC2CCCCC2)C(=O)CCC(=O)Nc2ccccn2)c1 do in these assays?
PLAP activator: inactive; M1 antag: inactive; Her2 expr inh: inactive; M1 ag: inactive

What do the screens show for `COc1cc(C)c(C(C)C)cc1S(=O)(=O)n1cnc(C)c1`?
PLAP activator: inactive; Cav3 T inh: -4.79; M1 antag: inactive; Her2 expr inh: inactive; M1 ag: inactive

How did Cc1ccc(NC(=O)CSc2nnc(Cc3cccn3C)n2-c2ccc(F)cc2)cc1 do in these assays?
PLAP activator: inactive; Cav3 T inh: -3.9; M1 antag: inactive; Her2 expr inh: inactive; M1 ag: inactive

How did Cc1cccc(C)c1OCCSc1n[nH]c(N)n1 do in these assays?
PLAP activator: 2; Cav3 T inh: inactive

What do the screens show for `O=C(CSCC(=O)Nc1nc(-c2ccc3c(c2)OCO3)cs1)Nc1nccs1`?
Cav3 T inh: inactive

What do the screens show for `COC(=O)c1ccc([C@H]2C=C(C(=O)O)O[C@@H](OCc3ccc(CO)cc3)C2)cc1`?
Cav3 T inh: inactive

How did Cc1sc2ncnc(SCC(=O)NNC(=O)COc3cccc4ccccc34)c2c1C do in these assays?
PLAP activator: inactive; Cav3 T inh: inactive

How did CCOC(=O)c1nnc(-c2ccccc2)o1 do in these assays?
PLAP activator: inactive; Cav3 T inh: -4.5; M1 antag: inactive; Her2 expr inh: inactive; M1 ag: inactive

Results for COc1ccccc1N1CCN(C(=O)c2cc3n(n2)C(C(F)(F)F)CC(c2ccco2)N3)CC1 (stereo not given) ?
PLAP activator: inactive; Cav3 T inh: inactive; M1 antag: inactive; Her2 expr inh: inactive; M1 ag: inactive

How did CS(=O)(=O)N(CCc1ccccc1)CC(N)=O do in these assays?
PLAP activator: inactive; Cav3 T inh: inactive; M1 antag: inactive; Her2 expr inh: inactive; M1 ag: inactive

How did Clc1ccc(CSc2nnnn2-c2ccc3c(c2)OCO3)c(Cl)c1 do in these assays?
PLAP activator: inactive; Cav3 T inh: -3.5

Results for CC(C)(C)CC(=O)Nc1nnc(C(F)(F)F)s1 ?
Cav3 T inh: inactive

How did CC1CN(C(=O)N2c3ccccc3Sc3ccccc32)C(C)CC1=O (stereo not given) do in these assays?
PLAP activator: inactive; Cav3 T inh: -4.6; M1 antag: inactive; Her2 expr inh: inactive; M1 ag: inactive

How did O=C(CNC(=O)/C(=C\c1ccccc1)NC(=O)c1ccc(Br)cc1)OCc1ccccc1 do in these assays?
PLAP activator: inactive; Cav3 T inh: -6.62

How did CCOC(=O)N1CCN(C(=O)CSCc2nc(-c3ccccc3F)oc2C)CC1 do in these assays?
PLAP activator: inactive; Cav3 T inh: inactive; M1 antag: inactive; Her2 expr inh: inactive; M1 ag: inactive

What do the screens show for `CCCCN(CC)S(=O)(=O)c1ccc(C(=O)Nc2nnc(-c3cccs3)o2)cc1`?
PLAP activator: inactive; Cav3 T inh: -4.8; M1 antag: inactive; Her2 expr inh: inactive; M1 ag: inactive

How did COC(=O)C1CCN(C(=O)c2cc(OC)c(OC)c(OC)c2)CC1 do in these assays?
PLAP activator: inactive; Cav3 T inh: inactive; M1 antag: inactive; Her2 expr inh: inactive; M1 ag: inactive

Results for Fc1ccc(NCc2nnc(SCc3nnc(-c4ccccc4)o3)n2Cc2ccccc2)cc1 ?
PLAP activator: inactive; Cav3 T inh: -8.3; M1 antag: inactive; Her2 expr inh: inactive; M1 ag: inactive

How did Cc1ccc(-c2nnn(C(C)C(=O)N3c4ccccc4CCc4ccccc43)n2)cc1 (stereo not given) do in these assays?
Cav3 T inh: -5.3

How did Cc1cc(N2CCN(C3CCCC3)CC2)n2nc(C)c(-c3ccccc3)c2n1 do in these assays?
M1 antag: inactive; Her2 expr inh: inactive; M1 ag: inactive

How did Cc1nn(-c2ccccc2)c(Cl)c1/C=C1\SC(=S)NC1=O do in these assays?
PLAP activator: inactive; Cav3 T inh: -4.5

Results for c1ccc(CCc2nn3c(Cc4ccccc4)nnc3s2)cc1 ?
PLAP activator: inactive; Cav3 T inh: inactive; M1 antag: inactive; Her2 expr inh: inactive; M1 ag: inactive

Results for O=C1CCN(C(=O)c2ccccc2)C2CCCCC12 (stereo not given) ?
PLAP activator: inactive; Cav3 T inh: inactive; M1 antag: inactive; Her2 expr inh: inactive; M1 ag: inactive

How did O=C(CCCCCN1C(=O)c2ccccc2C1=O)Nc1ccc(F)cc1 do in these assays?
Cav3 T inh: inactive

What do the screens show for `COc1ccccc1NC(=O)C(=O)NNC(=O)c1ccco1`?
PLAP activator: 2.2; Cav3 T inh: inactive

How did CC1(C)CC(=O)C(Sc2nnc(-c3ccc(NS(C)(=O)=O)cc3)n2Cc2ccco2)C(=O)C1 do in these assays?
PLAP activator: inactive; M1 antag: inactive; Her2 expr inh: inactive; M1 ag: inactive

What do the screens show for `S=C(NCCc1ccccc1)Nc1ccc(Cl)cc1Cl`?
PLAP activator: inactive; Cav3 T inh: -5.11

What do the screens show for `O=C(Nc1ccc(Cl)cc1)N1CCC(c2nc(-c3cccs3)no2)CC1`?
PLAP activator: inactive; Cav3 T inh: inactive; M1 antag: inactive; Her2 expr inh: inactive; M1 ag: -2.47

Results for COc1cc(OC)cc(C(=O)N2c3ccc(F)cc3CCC2C)c1 (stereo not given) ?
PLAP activator: inactive; Cav3 T inh: -4.6; M1 antag: inactive; Her2 expr inh: inactive; M1 ag: inactive

What do the screens show for `CNS(=O)(=O)c1cccc(C(=O)OCC(=O)C23CC4CC(CC(C4)C2)C3)c1`?
PLAP activator: inactive; Cav3 T inh: inactive
